# Experimental data taken from PubChem BioAssay AID1053133 (Broad Institute, 2014).
# Values joined by “and” are separate entries in the source; they are usually repeats but may differ in a detail not shown here. Equal entries are not always repeated. Screen size: about 89,000 compounds; about 10 (0.01%) were called active. Inconclusive results (about 10%) are left out. Cut-off read from the data, not from the text of the source: active = activity change below about -37% (passing the limit was not always enough); inconclusive = no clear call, values can overlap the other calls; tested in A549 cells. The list is a sample of the results.
# Assay: blocks a specific stage of Vaccinia orthopoxvirus infection, primary screen, cell-based, single point (AID 1053133)
# Details: Vaccinia-infected cells, mCherry/Venus stage reporter fluorescence, stronger effect = lower value, concentration not given here; activity change (Venus): measured here: Venus reporter, other viral stage
SMILES,activity change (Venus),activity change (mCherry)
Cn1cnc(CCNC(=O)[C@H]2[C@H](CO)[C@H]3Cn4c(cccc4=O)[C@H]3N2C(=O)Nc2ccccc2)c1,5.32%,12% (inactive)
COc1ccc(S(=O)(=O)Nc2ccc3c(c2)C(=O)N([C@@H](C)CO)C[C@H](C)[C@H](CN(C)Cc2ccc(C(=O)O)cc2)OCCCC[C@@H](C)O3)cc1,19.1%,34.5% (inactive)
O=C(C1CCCC1)N1[C@H](CO)[C@@H]2c3ccccc3N(S(=O)(=O)c3ccccc3)C[C@@H]21,-0.835%,3.15% (inactive)
CCC(=O)N1CCC2(CC1)CN(Cc1ccc(Cl)cc1)[C@@H](CO)c1[nH]c3cc(OC)ccc3c12,3.95%,2.91% (inactive)
O=C(C[C@H]1CC[C@@H](NC(=O)c2ccc(F)cc2)[C@@H](CO)O1)NCc1ccncn1,6.42%,11.2% (inactive)
Cc1ccc(S(=O)(=O)NCC[C@@H]2CC[C@@H](NC(=O)CCN3CCCCC3)[C@@H](CO)O2)cc1,12.7%,18.4% (inactive)
Cc1ccccc1-c1ccc2c(c1)O[C@@H](CN(C)Cc1ccc(C(=O)O)cc1)[C@@H](C)CN([C@H](C)CO)S2(=O)=O,9.16% and -2.89%,13.4% (inactive) and 11.3% (inactive)
COC(=O)[C@@H]1[C@@H](CO)[C@@H]2Cn3c(ccc(C4=CCCC4)c3=O)[C@@H]2N1Cc1cncnc1,12.2%,12.2% (inactive)
C[C@H](O)C#Cc1ccc([C@@H]2[C@@H](CO)N3CCCCN(C(=O)c4ccc(F)cc4)C[C@H]23)cc1,-0.172%,24.9% (inactive)
COC(=O)C[C@H]1CC[C@H]2[C@H](COc3ccc(NC(=O)C4CC4)cc3C(=O)N2C)O1,8.69%,16.9% (inactive)
C[C@@H](NC(=O)C[C@H]1CC[C@H](NS(=O)(=O)c2cccc(F)c2)[C@H](CO)O1)c1ccccc1,2.54%,12.2% (inactive)
COc1ccc(NC(=O)N(C)C[C@@H]2OCCCC[C@H](C)Oc3ccc(NS(=O)(=O)c4cn(C)cn4)cc3C(=O)N([C@@H](C)CO)C[C@@H]2C)cc1,6.5%,16% (inactive)
CO[C@@H]1CN(C)C(=O)c2ccc(NS(=O)(=O)c3cccc(F)c3)cc2OC[C@H](C)N(C(=O)Cc2cccnc2)C[C@@H]1C,-6.63%,-1.85% (inactive)
CCCNC(=O)N1[C@H](C#N)[C@@H](c2ccccc2C2=CCCCC2)[C@@H]1CO,2.66%,-4.44% (inactive)
O=C(C[C@H]1CC[C@H](NC(=O)c2ccc(F)cc2)[C@@H](CO)O1)NCCc1ccncc1,-8.31%,6.53% (inactive)
CC(=O)N(C)C[C@@H]1Oc2cc(C#Cc3ccccc3F)ccc2S(=O)(=O)N([C@@H](C)CO)C[C@@H]1C,-24.5%,-31.1% (inactive)
CCCNC(=O)N[C@H]1C=C[C@@H](CC(=O)NC2CCCCC2)O[C@H]1CO,-1.05%,-4.3% (inactive)
CS(=O)(=O)Nc1ccc2c(c1)[C@H]1C[C@@H](CC(=O)N3CCOCC3)O[C@@H](CO)[C@H]1O2,11.4%,11% (inactive)
CC(C)NC(=O)N1[C@H](CO)[C@H](c2ccccc2)C12CN(C(=O)Cc1ccccc1)C2,4.09%,-7.19% (inactive)

SMILES,activity change (Venus),activity change (mCherry)
COc1ccc2c3c([nH]c2c1)[C@@H](CO)N(C(=O)NC(C)C)CC31CCN(C(=O)c2ccccn2)CC1,4.18%,12.8% (inactive)
O=C(N[C@H]1CC[C@@H](CCn2cc(Cc3ccccc3)nn2)O[C@H]1CO)c1cnccn1,-8.51%,6.03% (inactive)
COc1ccc(-c2ccccc2[C@@H]2[C@@H](C#N)N(C(=O)NC3CCCC3)[C@H]2CO)cc1,-17.8%,-22.2% (inactive)
C[C@@H]1CN([C@H](C)CO)C(=O)c2cc(NC(=O)Nc3ccc(F)cc3)ccc2O[C@@H](C)CCCCO[C@@H]1CN(C)S(=O)(=O)c1cn(C)cn1,23.4%,41.6% (inactive)
CCN1[C@@H]2Cn3c(ccc(-c4cccc(OC)c4)c3=O)[C@H]1[C@@H](C(=O)N(C)C)[C@@H]2CO,15.1%,20% (inactive)
CO[C@H]1CN(C)C(=O)c2ccc(NC(=O)C3CCOCC3)cc2OC[C@H](C)NC[C@H]1C,1.25%,-0.453% (inactive)
CN1c2ccc(C#Cc3cccnc3)cc2[C@H]2[C@H](CCN2S(=O)(=O)c2ccccc2)[C@@H]1CO,-9.21%,-5.16% (inactive)
C[C@H](O)C#Cc1cnc2c(c1)C(=O)N([C@@H](C)CO)C[C@@H](C)[C@@H](CN(C)C(=O)Cc1ccccn1)O2,10.7%,17.6% (inactive)
O=C(C[C@H]1CC[C@H](NC(=O)CCN2CCCCC2)[C@@H](CO)O1)Nc1ccccc1,15.9%,7.83% (inactive)
O=C(NCC[C@H]1CC[C@@H](NS(=O)(=O)c2cccc(Cl)c2)[C@@H](CO)O1)c1cnccn1,-5.45%,-13.7% (inactive)
C[C@H](CO)N1C[C@H](C)[C@@H](CN(C)Cc2ccc(Oc3ccccc3)cc2)Oc2cc(-c3ccncc3)ccc2S1(=O)=O,1.19%,4.26% (inactive)
CO[C@@H]1CC[C@H]2CCN(C)C(=O)C[C@@H](c3ccccc3)CN(C)C(=O)c3cc(C#N)ccc3OC[C@@H]1O2,-9.45%,-7.23% (inactive)
O=C(C[C@@H]1CC[C@H]2[C@@H](COC[C@H](O)CN2C(=O)Nc2ccccc2)O1)NCc1ccccc1F,9.72%,7.54% (inactive)
COc1cccc(S(=O)(=O)N2C[C@@H]3N[C@H](C2)C3c2ccc(-c3cccc(C(=O)N(C)C)c3)cc2)c1 (some centres undefined),-11.2%,-13.4% (inactive)
CCCC(=O)N1CC2(CCN(C(=O)C3CC3)CC2)c2c(n(C)c3cc(OC)ccc23)[C@H]1CO,-6.7%,-2.69% (inactive)
COCC(=O)Nc1ccc2c(c1)OC[C@@H](C)N(Cc1ccccn1)C[C@H](C)[C@@H](OC)CN(C)C2=O,15.4%,16.4% (inactive)
C/C=C/c1ccc(C2[C@H]3CNC[C@@H]2N3C(=O)Nc2ccc(F)cc2)cc1 (some centres undefined),2.48% and -0.546%,0.263% (inactive) and -2.6% (inactive)
COc1ccc2c3c([nH]c2c1)[C@H](CO)N(C(=O)CN1CCOCC1)CC31CN(C(C)=O)C1,24.1%,42.6% (inactive)
